Results taken from PubChem BioAssay (NCI).
Compounds without any hit were thinned out: in the full panel of roughly 83,000, 20% have a hit.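 Single-dose data. Exposure time 48 hours. Values below 10 considered active.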 Unmarked numbers belong to inactive results. Active and inactive are the calls of the source.

The compounds below were run on OVCAR-5 ovarian (assay: NCI-60 one-dose screen, 48 h (100 = growth as untreated, 0 = no growth, -100 = all killed)). Details: 10 µM unless noted.
Protocol: Growth inhibition of the OVCAR-5 human tumor cell line is measured as a screen for anti-cancer activity. Cells are grown in 96 well plates and exposed to the test compound for 48 hours. Compounds are tested at a single concentration, which is 10^-5 M for most compounds. The reported endpoint is percent growth (GI% or GIPRCNT), where numbers from 0 - 100% represent growth inhibition, and numbers from -100% - 0 represent cell death. For example, a value of 40 represents 60% growth inhibition. A value of 0 means no net growth occurred over the course of the experiment. A value of -40 indicates 40% of cells at the beginning of the experiment died by the end of the experiment. A value of -100 means all cells are dead at the end of the experiment.
NCI-60 Human Tumor Cell Lines Screen was performed using the standard one-dose NCI protocol, which is described in more detail at https://dtp.cancer.gov/discovery_development/nci-60/default.htm.
Compounds with GIPRCNT values below 10 were considered active. Activity score was based on GIPRCNT using the following formula: […]
Score is 0 for GIPRCNT values of 100 or above, 50 for GIPRCNT values of 0, and 100 for GIPRCNT values of -100.

| SMILES | growth |
| --- | --- |
| CC[C@H](C)[C@@H]1NC(=O)[C@H](Cc2ccc(O)cc2)N(C)C(=O)[C@H](Cc2ccccc2)NC(=O)CN(C)C(=O)[C@@H]2CCCN2C(=O)[C@@H](Cc2ccccc2)N(C)C(=O)[C@H](CC(C)C)NC1=O | -7.89% (active) |
| COc1ccc(-c2nn(Cc3ccccc3)c3c2-c2oncc2CC3)cc1OC | 103% |
| CN1CCN(C(=O)[C@]2(C)CC[C@]3(C)CC[C@]4(C)C(=CC(=O)[C@@H]5[C@@]6(C)CCC(=O)NC(C)(C)[C@@H]6CC[C@]54C)[C@@H]3C2)CC1 | 110% |
| COc1c(Cl)cc(Cl)c2ccc(C=C3C(=O)NC(=S)NC3=O)nc12 | 109% |
| COc1ccc(-c2cnc(N)nc2-c2ccc(OC)cc2O)cc1 | 102% |
| CN(C)C(C(N)=O)c1ccc(Cl)cc1 (stereo not given) | 95.9% |
| CCCC/C(=N\N=C(N)N)c1ccc(F)cc1 | 50.5% |
| CSc1nc(O)c(-c2ccccc2)c(=O)[nH]1 | 97.5% |
| O=C(Nc1cccc(C2=NCCN2)c1)c1ccc(OCCCOc2ccc(C(=O)Nc3cccc(C4=NCCN4)c3)cc2)cc1 | 24.8% |
| S=c1[nH]cccc1-c1nnc2n1Nc1nc3ccc(Cl)cc3cc1CS2 | 95.3% |
| Brc1ccc(C2CC(c3cccc(Nc4ccncc4)c3)=NN2c2ccccc2)cc1 (stereo not given) | 89.3% |
| Cc1cc(NC(=O)c2cnc(N3CCN(CCOCCOCCOCCOCCC(=O)N[C@H](C(=O)N4C[C@H](O)C[C@H]4C(=O)N[C@@H](C)c4ccc(-c5scnc5C)cc4)C(C)(C)C)CC3)cn2)c2ncccc2c1 | 80.4% |
| COc1ccccc1Nc1cc(O)c2c(=O)cc(-c3ccccc3)oc2c1 | 78.1% |
| C#CC(=O)Nc1cccc(Nc2nc3c(c(NCc4ccccc4)n2)CCCC3)c1 | -45% (active) |
| CN1C2CCC1CN(c1cnc(C(=O)Nc3cc(F)cc4cccnc34)cn1)C2 | 70.3% |
| NC(=S)N/N=C(/c1ccccc1)c1ccccc1N | 94.8% |
| CCCCCCNC(=O)Oc1ccc(/C(=C(/CC)Cc2ccccc2)c2ccc(OCCN(CC)CC)cc2)cc1 | 83.2% |
| COc1ccc(/C=C/c2n[nH]c3ccc(N4CCOC4=O)cc23)cc1 | 14.1% |
| CC(C)(C)OC(=O)N1CCN(c2ccc(N)cc2)C(=O)C1 | 112% |
| CC(N)C(=O)NNc1n[nH]c(=S)n1N (stereo not given) | 92.9% |

| SMILES | growth |
| --- | --- |
| O=C1/C(=C\c2cn(Cc3ccccc3)c3ccc(Br)cc23)c2ccccc2N1c1c(Cl)cccc1Cl | 99% |
| CC(C)Cc1ccc(C(C)C(=O)NCc2ccc(Cn3c(=O)sn(-c4ccc(Cl)cc4)c3=O)cc2)cc1 (stereo not given) | 89.3% |
| COc1cc(C2CC(c3cccc(Nc4ccncc4)c3)=NN2c2ccccc2)cc(OC)c1OC (stereo not given) | 89.3% |
| CCOC(=O)c1ccc(Nc2ccnc(SCC(=O)c3ccc(C#N)cc3)n2)cc1 | 107% |
| C=C(C)[C@@H]1CC[C@]2(C=O)CC[C@]3(C)[C@H](CC[C@@H]4[C@@]5(C)CCCNC(C)(C)[C@@H]5CC[C@]43C)[C@@H]12 | 93.3% |
| COc1cc(NCCN(CC(C)C)C2CCCC2)c2ncccc2c1 | 96.4% |
| CCCCCCCC(=O)Nc1nc2[nH]c(CN3CCN(Cc4cccc(I)c4)CC3)c(CN3CCN(Cc4cccc(I)c4)CC3)c2c(=O)[nH]1 | -66.1% (active) |
| c1cnc2nc3c(cc2c1)oc1ccccc13 | 105% |
| COc1cccc(CNCCN2C(=O)c3ccc4c5c(ccc(c35)C2=O)C(=O)N(CCNCc2cccc(OC)c2)C4=O)c1 | 120% |
| CN1C(=O)N(C)C2NC(N/N=C/c3ccccc3)=NC21 (stereo not given) | 98.3% |
| O=C(N/N=C/c1ccncc1)c1ccccc1Nc1cccc(C(F)(F)F)c1 | 89.5% |
| COc1ccc(/C=C2\COc3ccc(-c4ccccc4)cc3C2=O)cc1O | 53.7% |
| COc1ccc(C2CC(c3cccc(Nc4ccncc4)c3)=NN2c2ccccc2)cc1 (stereo not given) | 79.7% |
| COc1ccc2c(c1)c(CC(=O)NCCOCCOCC(=O)Nc1ccc(OC)c(C(N)=O)c1O)c(C)n2C(=O)c1ccc(Cl)cc1 | 112% |
| O=C(/C=C/c1ccc[nH]1)c1ccc(-n2ccc(C(F)(F)F)n2)cc1 | 89% |
| CC(=O)c1cc2c(N)c(C(=O)Nc3cncc4ccccc34)sc2nc1C | 104% |
| CC(C)CN(C(=O)c1ccc(Cl)cc1)c1c(N)n(CC(C)C)c(=O)[nH]c1=O | 88.3% |
| COC(=O)C1=C(C(=O)ONCCN(C)C)C2C=CC1(C(Cc1ccccc1)Nc1ccc(F)cc1)O2 (stereo not given) | 100% |
| O=C1c2ccccc2C(=O)c2c(NCCN=Cc3ccccc3O)cccc21 | 78.9% |
| CCN(CC)CCOC(COc1cc(C)cc(C)c1)COc1cc(C)cc(C)c1 | 55.6% |
